# The campaign covered roughly 310,000 compounds. About 2,600 (0.84%) were called active.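 Rule for the calls: active = B-score over 3 SD under the library average, and starting fluorescence ratio not unusually high; inactive = the rest.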 The sample as a whole holds a higher share of actives than the screen did.
# Target: High affinity choline transporter 1 (Homo sapiens) (UniProt Q9GZV3)
# Assay: inhibitors of human choline transporter CHT (AID 488975);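 for B-score: choline stimulus applied at its EC90 after an EC20 pre-addition; B-score computed on integrated fluorescence ratio after choline addition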
# Details: CHT-expressing cells, membrane potential dye, choline response, at 10 µM; active compounds read low
# Sequence of High affinity choline transporter 1 (Homo sapiens) (Q9GZV3 whole entry, looked up): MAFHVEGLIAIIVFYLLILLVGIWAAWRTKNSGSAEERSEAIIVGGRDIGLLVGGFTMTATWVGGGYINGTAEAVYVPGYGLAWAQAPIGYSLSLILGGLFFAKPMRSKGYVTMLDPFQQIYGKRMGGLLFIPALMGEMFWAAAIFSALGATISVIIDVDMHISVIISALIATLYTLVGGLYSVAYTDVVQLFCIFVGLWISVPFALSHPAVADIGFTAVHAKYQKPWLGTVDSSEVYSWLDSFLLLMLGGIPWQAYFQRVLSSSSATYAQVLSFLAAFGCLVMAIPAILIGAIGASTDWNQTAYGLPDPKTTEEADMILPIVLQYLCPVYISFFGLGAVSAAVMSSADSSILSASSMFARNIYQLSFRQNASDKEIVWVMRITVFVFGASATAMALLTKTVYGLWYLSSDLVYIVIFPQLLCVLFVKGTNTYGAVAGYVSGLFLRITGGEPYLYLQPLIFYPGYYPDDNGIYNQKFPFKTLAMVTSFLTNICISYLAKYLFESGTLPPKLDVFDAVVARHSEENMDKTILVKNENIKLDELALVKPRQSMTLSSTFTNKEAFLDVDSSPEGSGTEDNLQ
row,Structure (SMILES),B-score
1,Cc1ccc(C(=O)CSc2ccccc2C(=O)O)cc1,inactive
2,COc1ccc(Cl)cc1NC(=O)CN(C)C(=O)c1cc2ccccc2cc1OC,inactive
3,O=C(NCc1ccco1)C(=O)c1cn(CC(=O)N2CCCCCC2)c2ccccc12,inactive
4,CCOCCCN(C)C1CCN(C(=O)c2oc3ccccc3c2NC(=O)COc2cccc(C)c2)CC1,-6.44 (active)
5,O=[N+]([O-])c1cc(Cl)cc(/C=N/NC(=S)Nc2cc(S(=O)(=O)N3CCOCC3)ccc2Cl)c1O,-11.3 (active)
6,CCN(CC(=O)Nc1c(F)cccc1F)C(=O)C1CCC1,inactive
7,Cc1cccnc1NC(=O)c1cccc(S(=O)(=O)N2CCN(c3ccc(F)cc3)CC2)c1,-6.97 (active)
8,O=C(c1ccc(F)cc1)N1CCC(C(=O)N2CCN(S(=O)(=O)c3ccccc3Br)CC2)CC1,inactive
9,COc1ccc(-n2nnnc2CNC(=O)c2ccc3ccccc3c2)cc1,-5.47 (active)
10,Cc1c(NC(=O)C(C)OC(=O)c2c3c(nc4ccccc24)CCC(C)C3)c(=O)n(-c2ccccc2)n1C (stereo not given),inactive
11,CCc1noc(C)c1C(=O)Oc1ccc(N(C)S(=O)(=O)c2ccc(C)c(C)c2)cc1,inactive
12,CCN(CC)c1ccc(/C=N/NC(=O)c2cnccn2)c(O)c1,-5.95 (active)
13,Cc1ccc(SCC(=O)Nc2nncs2)cc1,inactive
14,CNC(=O)/C(=C\C=C\c1ccccc1)NC(=O)c1ccc([N+](=O)[O-])cc1,inactive
15,Cc1ccc(C)c(OCCC(=O)OCC(=O)NC(=O)NCc2ccccc2)c1,inactive
16,Cc1onc(-c2ccccc2Cl)c1C(=O)OCc1nnc(-c2ccccc2)o1,inactive
17,Cc1ccc(S(=O)(=O)N2CCCCC2)cc1C(=O)N(C)CC(=O)Nc1cccc(F)c1,inactive
18,CCCn1c2ccccc2c2cnn(CC(=O)NCCCN3CCCCC3CC)c(=O)c21 (stereo not given),-7.41 (active)
19,O=C(Cc1ccc(Br)cc1)NCCc1ccccc1,inactive
20,CC1CCN(c2ccc(-c3ccc(NC(=O)c4ccco4)cc3)nn2)CC1,inactive
21,O=C(c1cc(-c2ccco2)nc2ccccc12)N(Cc1nnc(-c2ccc(Cl)cc2)o1)C1CC1,inactive
22,CCC(C)c1ccc(O)c(/C=N/O)c1 (stereo not given),inactive
23,CCOC(=O)c1cc(C(C)C)sc1NC(=O)COC(=O)c1nccnc1N,inactive
24,CCS(=O)(=O)C1=NSC2=NC(=O)/C(=C\c3ccc(OS(=O)(=O)c4ccccc4)cc3)C(=N)N21,-7.46 (active)
25,Cc1ccc(C(=O)NC2CCCC(C)C2C)cc1S(=O)(=O)N1CCCCC1 (stereo not given),-9.32 (active)

row,Structure (SMILES),B-score
1,Cc1occc1C(=O)N/N=C/c1ccc(-c2cccc([N+](=O)[O-])c2)o1,inactive
2,CC(=O)N1CCc2c(sc(NC(=O)CCS(=O)(=O)c3ccc(C)cc3)c2C(N)=O)C1,inactive
3,C/C(CCc1ccccc1)=N\NC(=O)c1ccc(CN2CCOCC2)cc1,inactive
4,O=[N+]([O-])c1ncc(Br)cc1Nc1ccccc1,inactive
5,OC(CNCc1ccc2c(c1)OCO2)COc1ccccc1 (stereo not given),inactive
6,N#CCCN(CCC#N)c1nnc(-c2ccccc2)s1,inactive
7,CCC(=O)Nc1nnc(S(=O)(=O)N2CCCc3ccccc32)s1,inactive
8,COc1ccc(-c2cc(C(=O)N/N=C/c3cccnc3)c3ccccc3n2)c(OC)c1,inactive
9,Cc1cccc(-c2nc3ccc(C(=O)NCCN4CCN(C)CC4)cc3nc2-c2cccc(C)c2)c1,-5.67 (active)
10,O=C(N/N=C/c1cc(Cl)cc([N+](=O)[O-])c1O)C(O)(c1ccccc1)c1ccccc1,inactive
11,CC(C)(C)c1ccc(C(=O)CSc2ncn[nH]2)cc1,-5 (active)
12,COc1ccccc1CCNC(=O)C(=O)NCCC1CCCCN1S(=O)(=O)c1cccs1 (stereo not given),inactive
13,O=C(CCCN1C(=O)/C(=C\c2ccccc2)SC1=S)Nc1ccccc1O,inactive
14,O=C(CN1C(=O)NC2(CCCC2)C1=O)OCCOc1ccc(F)cc1,inactive
15,O=C(NCCC1CCCCN1S(=O)(=O)c1cccs1)C(=O)Nc1ccc(F)cc1F (stereo not given),inactive
16,O=C(NNC(=O)c1cc(-c2ccccc2Cl)nc2ccccc12)c1csc(N2CCOCC2)n1,inactive
17,Cc1cc(C)n(-c2nc(SCC(=O)N3CCCC3)c3c4c(sc3n2)CCCC4)n1,inactive
18,O=C(O)/C=C/c1cn(-c2ccccc2)nc1-c1cccs1,inactive
19,CC1CCC(NC(=O)c2ccc(N3CCCC3=O)cc2)CC1 (stereo not given),inactive
20,O=C(NCCC1CCCCN1S(=O)(=O)c1ccc(F)cc1)C(=O)NC1CC1 (stereo not given),inactive
21,CCOC(=O)c1c(C)oc2cc(Sc3ccccc3)c(O)c(O)c12,inactive
22,CCOC(=O)c1cc(NC(=O)c2cccnc2)ccn1,inactive
23,COc1ccc(C(=O)Nc2ccc(S(=O)(=O)Nc3onc(C)c3C)cc2)cc1OC,inactive
24,CCOC(=O)c1cc2occc2n1CC(=O)N1CCN(C(=O)c2ccco2)CC1,inactive
25,CCC1Nc2ncnc(N3CCN(c4ccccc4)CC3)c2N(Cc2ccc(Cl)cc2)C1=O (stereo not given),inactive
